Hits are enriched below; roughly 3.4% of the tested compounds scored in any of these assays.
MITF primary – inhibitors of human MITF; O75030; AlphaScreen MITF homodimerization, bead proximity signal; inhibition, % at 2.6 µM; actives 0.91% (n = 650,000); AID 1259374; in the data active = inhibition above about 50%;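 also: 0% = vehicle wells with protein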
Target sequence (O75030 whole entry, looked up): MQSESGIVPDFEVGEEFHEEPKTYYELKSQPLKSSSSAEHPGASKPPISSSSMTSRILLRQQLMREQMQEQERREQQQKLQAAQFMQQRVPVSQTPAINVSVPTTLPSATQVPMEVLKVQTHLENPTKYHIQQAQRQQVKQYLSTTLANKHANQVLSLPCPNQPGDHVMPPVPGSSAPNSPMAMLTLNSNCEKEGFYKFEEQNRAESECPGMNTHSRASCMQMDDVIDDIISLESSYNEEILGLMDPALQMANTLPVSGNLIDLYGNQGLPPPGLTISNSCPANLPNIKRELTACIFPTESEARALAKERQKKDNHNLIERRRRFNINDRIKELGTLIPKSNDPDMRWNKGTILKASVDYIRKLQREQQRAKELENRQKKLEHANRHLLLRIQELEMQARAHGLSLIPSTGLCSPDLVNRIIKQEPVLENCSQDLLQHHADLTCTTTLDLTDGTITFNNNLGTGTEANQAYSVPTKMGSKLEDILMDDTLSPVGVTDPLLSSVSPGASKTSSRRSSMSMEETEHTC
GPR151 activ – activators of human GPR151; Q8TDV0; PathHunter beta-arrestin GPR151 cells, luminescence; activation, % at 11.2 µM; actives 1% (n = 650,000); AID 1508602; in the data active = activation above about 4.9%;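 also: 0% = median of compound wells and 100% = cells with positive control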
TEAD-YAP block – TEAD-YAP interaction inhibition; inhibition, % at 9.12 µM; actives 1.4% (n = 640,000); HEK-TIYL cells, TEAD-Gal4/YAP UAS-luciferase luminescence; in the data active = inhibition above about 32%;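 also: 0% = median of test compound wells and 100% = reference inhibitor wells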
FBW7 act – activators of human E3 ligase FBW7; AlphaScreen FBW7–phospho-cyclin E peptide binding, activator screen; normalized activity (activation), % at 26.1 µM; actives 0.13% (n = 650,000); in the data active = normalized activity above about 1.9%;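 also: purified mutant Fbw7 with reduced substrate affinity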
Starred values were filed as active, the others as inactive.

SMILES	MITF primary	GPR151 activ	TEAD-YAP block	FBW7 act
COc1ccc(-c2nc3ccccc3n2C)cc1	12	-8	32*	0
Cc1ccc(C(C(=O)NC2CCCC2)N(C)C)cc1 (stereo not drawn)	16	-1	10	0
O=C(c1cnc(N2CCN(c3ccccn3)CC2)c2ccccc12)N1CCN(Cc2ccc3c(c2)OCO3)CC1	0	2	57*	0
O=C(CCCc1ccccc1)c1ccc2c(c1)OCCO2	7	-4	91*	0
CCOc1ccccc1OCC(=O)N/N=C/c1cc(C)ccc1O	-14	0	61*	-2
c1ccc(OCCCn2ccnc2)cc1	-1	0	7	0
Cc1ccc(S(=O)(=O)N2CCCCC2CCNC(=O)C(=O)NC2CCCC2)cc1 (stereo not drawn)	0	4	4	0
O=c1c(Cl)c(Cl)cnn1-c1ccc(Cl)cc1	11	-1	82*	1
Cc1nc2ccccn2c1C(=O)Nc1ccccc1	13	0	-12	0
Cc1ccnc(NC(c2ccc3c(c2)OCO3)c2ccc3cccnc3c2O)c1 (stereo not drawn)	28	1	82*	0
CCCOC(=O)c1cccc(NC(=O)COc2ccccc2Br)c1	7	0	50*	0
Cc1ccc(-c2csc(NC(=O)c3ccc(S(=O)(=O)N(C)C)cc3)n2)c(C)c1	3	3	35*	0
CCOC(=O)c1cc2c(=O)n3ccccc3nc2n(CCOC)c1=NC(=O)C1CCCCC1	-3	-2	37*	0
Cn1nc(-c2ccc(Cl)cc2)nc2c(=O)n(C)c(=O)nc1-2	14	-8	-48	0
Cc1noc(C)c1-c1nc(NCCCN2CCCC2=O)c2ncn(-c3ccsc3)c2n1	-2	-2	59*	0
O=Cc1ccc(-c2ccc(NC3CC3)nc2)cc1	5	-3	34*	0
O=c1c(O)c(-c2ccccc2)oc2cc(O)cc(O)c12	-19	-1	-21	0
Cn1c(=O)c2c(nc(N3CCOCC3)n2CCCN=CN2CCOCC2)n(C)c1=O	-17	1	-5	0
Cc1c(C(=O)Nc2cccc(Cl)c2)nnn1-c1ccccc1F	-2	-2	24	0
Cc1cc(=O)[nH]c(N/N=C/c2cc(Br)ccc2O)n1	65*	-2	7	0
Oc1ccc(-c2cn3ccsc3n2)cc1	12	-2	73*	0
CCCCN1C(=O)S/C(=C\c2ccccc2OCC(=O)O)C1=O	2	0	-1	0
CC(=O)c1c(C)[nH]c(C(=O)OCC(=O)Nc2ccc(C)cc2[N+](=O)[O-])c1C	-8	1	5	0
Cc1ccc(C2=Nc3ccccc3N=C(c3ccc4ccccc4c3O)C2)cc1	3	2	-6	0
CCSc1cccc(C(=O)N2CCN(c3nc4c(F)cc(F)cc4s3)CC2)c1	-2	0	-3	0
SMILES	MITF primary	GPR151 activ	TEAD-YAP block	FBW7 act
Cc1ccc(-c2csc3nnc(SCC(=O)NCCc4ccccc4)n23)cc1	0	0	4	0
COc1ccccc1-c1cc2ccccc2oc1=O	2	0	-13	0
Cc1ccccc1-c1cnnc(NCc2cc(-c3ccccc3)on2)n1	18	-2	-3	0
COc1cccc(-c2cnn3c(N4CCCCC4CCO)ccnc23)c1 (stereo not drawn)	-4	1	14	0
COc1ccccc1-c1cc(C(=O)N/N=C\c2ccccc2)[nH]n1	3	3	-3	0
N#CCc1nc(-c2ccccc2OC(F)F)no1	1	0	0	0
CCOc1ccc(NC(=O)C(=O)NCCCN)cc1	-4	-1	76*	0
CC(C)(C)C(=O)NC1CCN(Cc2nnnn2Cc2ccco2)CC1	-1	-5	71*	0
COC(=O)C1=CN(Cc2ccc(F)cc2)C=C(C(=O)OC)C1c1cccc(F)c1	8	0	-3	0
COC(=O)C/C=N/N=C1/NC(=O)/C(=C/C(=O)O)S1	57*	1	9	0
O=C(Nc1nc(-c2ccccn2)cs1)c1cccc(Oc2ccccc2)c1	-2	2	37*	0
CCc1ccc(/C(O)=C(/C(=S)NCCN2CCOCC2)[n+]2ccccc2)cc1	-4	3	0	0
CCOC(=O)c1ccc(N2C(=O)/C(=C\c3ccc(C(=O)OC)cc3)C(C(=O)OC)=C2C)cc1	3	4	-1	0
Cc1ccc(-c2nnc(SCC(=O)N3C(C)CCCC3C)n2N)cc1 (stereo not drawn)	13	-1	4	0
COc1ccccc1C(=O)NC(=S)Nc1ccc2[nH]c(=O)[nH]c2c1	-10	-1	-47	0

Compound activity deposited in PubChem by The Scripps Research Institute Molecular Screening Center.
